# Most compounds without a hit are left out; they make up all but 7.3% or so of the library.
# VACV mCherry inh = inhibitors of vaccinia virus infection (mCherry reporter signal); Vaccinia virus mCherry reporter infection, fluorescence; Potency, µM (doses to about 36.5 µM), most hits filed as inhibitors; 0.63% of 310,000 active; AID 720579; calls by dose curve; tested in A549 cells; also: nearly all actives have a fitted effect of over 35% in size
# HCMV inh = human cytomegalovirus inhibition; HFF cells, HCMV-luciferase reporter, 72 h; hits give low values; activity change, negative = inhibition, % at 57.5 µM; 4.5% of 410,000 active; in the data active = activity change below about -60%; inconclusive = no clear call, values can overlap the other calls; inactive = above about -39%
#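 Two compound doses tested in HFFs infected with HCMV-luciferase, MOI 1 PFU/cell, 72 h at 37C. Lysate luminescence read with OneGlo; data normalized against buffer-only and 10uM Salinomycin inhibitor controls.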
# FMDV antiviral = blocks foot and mouth disease virus; FMDV antiviral cell-based qHTS; Potency, µM (titrated, usually from 57.9 µM), actives largely listed as inhibitors; 1.2% of 410,000 active; AID 1159524; calls by dose curve; tested in HEK293T cells; also: read-out not given here; nearly all actives have a fitted effect of over 45% in size
# Vaccinia Venus = vaccinia inhibition (Venus reporter); Vaccinia virus Venus reporter expression, fluorescence; Potency, µM (titrated, usually from 36.5 µM), hits mostly inhibitors; 0.46% of 330,000 active; AID 720580; calls by dose curve; tested in A549 cells; also: nearly all actives have a fitted effect of over 30% in size
# HCV inh = inhibitors of hepatitis C virus infection; AID 651820; Potency, µM (series often up to 41.8 µM), usual class: inhibitors; 3.4% of 340,000 active; Huh7.5.1 HCVcc-Cre infection, luciferase reporter, 44 h; active = well fitted inhibition curve with a large enough effect; inconclusive = small, poorly fitted or top-dose-only effect, or another doubt; inactive = no such curve, though single readings can be large or run the other way
#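 Whole-lifecycle infectious HCVcc-Cre system; cells 1,000/well, compound then virus (~0.5 moi) added 4 h after plating, 44 h culture. Luciferase read 15 sec following 15 min substrate incubation, room temp.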
# Hits are given with their value; - = inactive; ? = inconclusive; . = no result given.
SMILES,VACV mCherry inh,HCMV inh,FMDV antiviral,Vaccinia Venus,HCV inh
COc1ccc(OC)c2sc(N3CCCCC3)nc12,.,-,-,.,13µM
CC12Cc3cnoc3C=C1CCC1C2CCC2(C)C1CCC2(C)O (configuration not stated),?,-,35µM,-,?
CCCc1cc(=O)oc2cc(OCC(=O)NCCc3c[nH]c4ccccc34)ccc12,?,?,?,?,4.47µM
COC(=O)c1ccc(NC(=O)CN2C(=O)CC(c3ccccc3)Sc3ccccc32)cc1 (configuration not stated),-,-,-,-,.
CSc1ccc(CCNC(=O)CN2C(=O)COc3ccc(S(=O)(=O)N4CCCC4)cc32)cc1,-,-,-,-,.
C(=C\c1nc2ccccc2nc1/C=C/c1ccc2c(c1)OCO2)/c1ccc2c(c1)OCO2,-,.,.,-,.
O=S(=O)(c1ccc2c(c1)OCCO2)N1CCN(c2nc3ccccc3s2)CC1,-,?,.,-,-
Oc1ccc(C[C@H]2CN([C@@H](Cc3cccc(O)c3)CN3CCC[C@@H]3CN3C(=S)NC[C@@H]3Cc3ccccc3)C(=S)N2CC2CCCCC2)cc1,?,-71.6,?,?,.
CC(=O)Oc1cc2c(c(C)c1OC(C)=O)CC=C1[C@]3(C)CC[C@]4(C)CC[C@@](C)(C(=O)O)CC4[C@]3(C)CC[C@]12C (some centres not stated),-,.,35µM,-,.
Cc1ccc(C(=O)NC(=S)Nc2ccc(N3CCOCC3)cc2)cc1C,-,-,-,-,7.94µM
COC(=O)c1ccc(NC(=O)c2ccc(CN3CCOCC3)cc2)cc1,-,-,22µM,-,?
CC(=O)N1CCN(c2ccc(NC(=O)c3ccc4c(c3)OCO4)cc2)CC1,-,-,-,-,-
O=C(CSc1ccc2nnc(-c3ccc(Cl)cc3)n2n1)N1CCCc2ccccc21,-,-,?,-,-
CCCNC(=O)c1nn2c(C(F)(F)F)cc(-c3ccccc3)nc2c1Cl,-,-,-,-,?
CN1CCN(c2ccc(NC(=O)c3ccc(-c4ccccc4F)o3)cc2)CC1,-,-,-,-,10µM
COc1cccc(CCc2ccccc2OCC[C@@H]2C[C@@H](O)CN2C)c1,.,.,-,.,.
NC(Cc1ccc(Cl)cc1)c1csc(Nc2cc(NCCCO)ncn2)n1 (configuration not stated),?,-,-,?,.
Cc1ccc(F)cc1CNC(=O)c1cc(COc2ccc3ncccc3c2)on1,?,-96,25µM,-,2.8µM
COc1ccc(CCNC(=O)CN2C(=O)NC3(CCCCC3C)C2=O)cc1 (configuration not stated),-,-,-,-,-
COc1ccc(Nc2ccccc2N)cc1,-,?,-,-,?
COC(=O)Cc1[nH]nc2c1C1(C(=O)N(Cc3ccccc3)c3ccccc31)C(C#N)=C(N)O2 (configuration not stated),.,-,-,.,-
O=C(c1csnn1)N1CCC[C@@]2(CCN(Cc3ccccc3)C2)C1,.,.,-,.,.
N#CCSc1nnc(-c2ccc3c(c2)OCO3)o1,11µM,-,-,?,-
O=C(CCCc1ccccc1)NCCc1ccccc1,.,-,-,.,-
CCOc1ccc(CNC(=O)CCC(=O)N2CC3CCCN3c3ccccc32)cc1 (configuration not stated),-,-,-,-,.
SMILES,VACV mCherry inh,HCMV inh,FMDV antiviral,Vaccinia Venus,HCV inh
Cc1ccc(/C=C2\SC(=S)N(CCC(=O)NCCCN3CCOCC3)C2=O)cc1,?,-,-,?,?
COC(=O)/C=C1\Nc2ccc(Cl)cc2C(=O)NC1=O,.,-,.,.,.
COc1ccc(-n2cc(-c3ccccc3)c3c(NC4CCCC4)ncnc32)cc1,-,?,?,-,.
COc1ccc2nc(N(CCN(C)C)C(=O)/C=C/c3cccs3)sc2c1,.,-70,?,.,?
O=C(C1CCC(CNc2nc(=S)[nH]c3ccccc23)CC1)N1CCN(c2ccc(F)cc2)CC1 (configuration not stated),?,-,18µM,?,?
CCOc1ccccc1NC(=O)Cn1nnc(-c2ccc(OCC)c(OCC)c2)n1,?,-,.,?,8.9µM
COC(=O)c1ccc2c(=O)n(CCCCCC(=O)O)c(=O)[nH]c2c1,-,-,25µM,-,-
Cc1cc(N2CC(C)OC(C)C2)nc2ccccc12 (configuration not stated),-,-80.4,-,-,?
C[C@]12CCC(=O)C=C1CC[C@@H]1[C@@H]2CC[C@@]2(C)[C@H]1CC[C@]2(C)O,-,-,?,-,?
COc1ccc(CC(=O)N[C@@H]2c3ccccc3CC[C@H]2OCc2ccccc2)cc1,-,-,-,-,?
C[C@H](CO)N1C[C@H](C)[C@@H](CN(C)C(=O)Nc2ccc(C(F)(F)F)cc2)Oc2ccc(NS(=O)(=O)c3cn(C)cn3)cc2C1=O,-,-,-,-,-

# Screening data from PubChem BioAssay.
